# In the supplement of paper PMC4466140:
# B1: unnamed (peptide)
# chain: NFKRLLPRDPSEKSS
# Columns and labels:
# Experiment in all cases: SPOT peptide array binding signal intensity (averaged, normalized) (arbitrary units (background-subtracted, floor 0; scale differs between SH3 domains)); higher = stronger binding of the SH3 domain to the peptide
# AgAbp1 = target: AgAbp1
# In short: (§1)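 SH3 domains from four yeast species were expressed as GST fusions in E. coli BL21(DE3) and purified on glutathione Sepharose. Each was incubated at 10 μg/ml overnight at 4°C in TBS-based blocking buffer on cellulose membranes bearing synthetic 15-mer peptides, in which serines replaced cysteines. Bound protein was detected with anti-GST antibody, an HRP anti-mouse secondary and luminol, then imaged and quantified with Genespotter. The binding signal is the normalized, background-subtracted spot intensity averaged over replicates, in arbitrary units that are not the same from one domain to another.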
# AgBbc1 = target: AgBbc1
# In short: as §1
# AgBem1-D1 = target: AgBem1-D1
# In short: as §1
# AgBzz1-D1 = target: AgBzz1-D1
# In short: as §1
# AgBzz1-D2 = target: AgBzz1-D2
# In short: as §1
# AgCyk3 = target: AgCyk3
# In short: as §1
# AgFus1 = target: AgFus1
# In short: as §1
# AgHof1 = target: AgHof1
# In short: as §1
# AgHse1 = target: AgHse1
# In short: as §1
# AgLsb1 = target: AgLsb1
# In short: as §1
# AgLsb4 = target: AgLsb4
# In short: as §1
# AgMyo5 = target: AgMyo5
# In short: as §1
# AgNbp2 = target: AgNbp2
# In short: as §1
# AgRvs167 = target: AgRvs167
# In short: as §1
# AgSho1 = target: AgSho1
# In short: as §1
# AgSla1-D1-D2 = target: AgSla1-D1-D2
# In short: as §1
# AgSla1-D3 = target: AgSla1-D3
# In short: as §1
# CaAbp1-D1 = target: CaAbp1-D1
# In short: as §1
# CaAbp1-D2 = target: CaAbp1-D2
# In short: as §1
# CaBbc1 = target: CaBbc1
# In short: as §1
# CaBem1-D1 = target: CaBem1-D1
# In short: as §1
# CaBzz1-D1 = target: CaBzz1-D1
# In short: as §1
# CaBzz1-D2 = target: CaBzz1-D2
# In short: as §1
# CaCyk3 = target: CaCyk3
# In short: as §1
# CaFus1 = target: CaFus1
# In short: as §1
# CaHof1 = target: CaHof1
# In short: as §1
# CaHse1 = target: CaHse1
# In short: as §1
# CaLsb1 = target: CaLsb1
# In short: as §1
# CaLsb4 = target: CaLsb4
# In short: as §1
# CaMyo5 = target: CaMyo5
# In short: as §1
# CaNbp2 = target: CaNbp2
# In short: as §1
# CaRvs167 = target: CaRvs167
# In short: as §1
# CaRvs167-3 = target: CaRvs167-3
# In short: as §1
# CaSho1 = target: CaSho1
# In short: as §1
# CaSla1-D1-D2 = target: CaSla1-D1-D2
# In short: as §1
# CaSla1-D3 = target: CaSla1-D3
# In short: as §1
# ScAbp1 = target: ScAbp1
# In short: as §1
# ScBbc1 = target: ScBbc1
# In short: as §1
# ScBem1-D1 = target: ScBem1-D1
# In short: as §1
# ScBzz1-D1 = target: ScBzz1-D1
# In short: as §1
# ScBzz1-D2 = target: ScBzz1-D2
# In short: as §1
# ScCyk3 = target: ScCyk3
# In short: as §1
# ScFus1 = target: ScFus1
# In short: as §1
# ScHof1 = target: ScHof1
# In short: as §1
# ScHse1 = target: ScHse1
# In short: as §1
# ScLsb1 = target: ScLsb1
# In short: as §1
# ScLsb2 = target: ScLsb2
# In short: as §1
# ScLsb3 = target: ScLsb3
# In short: as §1
# ScLsb4 = target: ScLsb4
# In short: as §1
# ScMyo3 = target: ScMyo3
# In short: as §1
# ScMyo5 = target: ScMyo5
# In short: as §1
# ScNbp2 = target: ScNbp2
# In short: as §1
# ScPex13 = target: ScPex13
# In short: as §1
# ScRvs167 = target: ScRvs167
# In short: as §1
# ScSho1 = target: ScSho1
# In short: as §1
# ScSla1-D1-D2 = target: ScSla1-D1-D2
# In short: as §1
# ScSla1-D3 = target: ScSla1-D3
# In short: as §1
# SpAbp1-D1 = target: SpAbp1-D1
# In short: as §1
# SpBbc1 = target: SpBbc1
# In short: as §1
# SpBzz1-D1 = target: SpBzz1-D1
# In short: as §1
# SpBzz1-D2 = target: SpBzz1-D2
# In short: as §1
# SpCyk3 = target: SpCyk3
# In short: as §1
# SpHof1 = target: SpHof1
# In short: as §1
# SpHof1-2 = target: SpHof1-2
# In short: as §1
# SpHof1-3 = target: SpHof1-3
# In short: as §1
# SpHse1 = target: SpHse1
# In short: as §1
# SpLsb1 = target: SpLsb1
# In short: as §1
# SpLsb4 = target: SpLsb4
# In short: as §1
# SpMyo1 = target: SpMyo1
# In short: as §1
# SpNbp2 = target: SpNbp2
# In short: as §1
# SpPex13 = target: SpPex13
# In short: as §1
# SpRvs167 = target: SpRvs167
# In short: as §1
# SpSla1-D1-D2 = target: SpSla1-D1-D2
# In short: as §1
# SpSla1-D3 = target: SpSla1-D3
# In short: as §1
binder,measurement,setting,value
B1,SPOT peptide array binding signal intensity,AgAbp1,1
same,SPOT peptide array binding signal intensity,AgBbc1,0.75
same,SPOT peptide array binding signal intensity,AgBem1-D1,105
same,SPOT peptide array binding signal intensity,AgBzz1-D1,6
same,SPOT peptide array binding signal intensity,AgBzz1-D2,35
same,SPOT peptide array binding signal intensity,AgCyk3,0.5
same,SPOT peptide array binding signal intensity,AgFus1,311
same,SPOT peptide array binding signal intensity,AgHof1,32
same,SPOT peptide array binding signal intensity,AgHse1,2610
same,SPOT peptide array binding signal intensity,AgLsb1,2.5
same,SPOT peptide array binding signal intensity,AgLsb4,50
same,SPOT peptide array binding signal intensity,AgMyo5,1
same,SPOT peptide array binding signal intensity,AgNbp2,≤ 0
same,SPOT peptide array binding signal intensity,AgRvs167,2
same,SPOT peptide array binding signal intensity,AgSho1,99.5
same,SPOT peptide array binding signal intensity,AgSla1-D1-D2,15.5
same,SPOT peptide array binding signal intensity,AgSla1-D3,5.5
same,SPOT peptide array binding signal intensity,CaAbp1-D1,126
same,SPOT peptide array binding signal intensity,CaAbp1-D2,30
same,SPOT peptide array binding signal intensity,CaBbc1,≤ 0
same,SPOT peptide array binding signal intensity,CaBem1-D1,≤ 0
same,SPOT peptide array binding signal intensity,CaBzz1-D1,≤ 0
same,SPOT peptide array binding signal intensity,CaBzz1-D2,17.8
same,SPOT peptide array binding signal intensity,CaCyk3,≤ 0
same,SPOT peptide array binding signal intensity,CaFus1,970
same,SPOT peptide array binding signal intensity,CaHof1,0.5
same,SPOT peptide array binding signal intensity,CaHse1,81
same,SPOT peptide array binding signal intensity,CaLsb1,0.5
same,SPOT peptide array binding signal intensity,CaLsb4,≤ 0
same,SPOT peptide array binding signal intensity,CaMyo5,7
same,SPOT peptide array binding signal intensity,CaNbp2,286
same,SPOT peptide array binding signal intensity,CaRvs167,6.33
same,SPOT peptide array binding signal intensity,CaRvs167-3,31.5
same,SPOT peptide array binding signal intensity,CaSho1,340
same,SPOT peptide array binding signal intensity,CaSla1-D1-D2,≤ 0
same,SPOT peptide array binding signal intensity,CaSla1-D3,1
same,SPOT peptide array binding signal intensity,ScAbp1,66.5
same,SPOT peptide array binding signal intensity,ScBbc1,≤ 0
same,SPOT peptide array binding signal intensity,ScBem1-D1,27
same,SPOT peptide array binding signal intensity,ScBzz1-D1,21
same,SPOT peptide array binding signal intensity,ScBzz1-D2,18
same,SPOT peptide array binding signal intensity,ScCyk3,105
same,SPOT peptide array binding signal intensity,ScFus1,308
same,SPOT peptide array binding signal intensity,ScHof1,3
same,SPOT peptide array binding signal intensity,ScHse1,2620
same,SPOT peptide array binding signal intensity,ScLsb1,1
same,SPOT peptide array binding signal intensity,ScLsb2,2
same,SPOT peptide array binding signal intensity,ScLsb3,83.5
same,SPOT peptide array binding signal intensity,ScLsb4,1
same,SPOT peptide array binding signal intensity,ScMyo3,2
same,SPOT peptide array binding signal intensity,ScMyo5,4.5
same,SPOT peptide array binding signal intensity,ScNbp2,35.5
same,SPOT peptide array binding signal intensity,ScPex13,3.5
same,SPOT peptide array binding signal intensity,ScRvs167,16.2
same,SPOT peptide array binding signal intensity,ScSho1,1040
same,SPOT peptide array binding signal intensity,ScSla1-D1-D2,35.5
same,SPOT peptide array binding signal intensity,ScSla1-D3,0.5
same,SPOT peptide array binding signal intensity,SpAbp1-D1,21
same,SPOT peptide array binding signal intensity,SpBbc1,1
same,SPOT peptide array binding signal intensity,SpBzz1-D1,17.5
same,SPOT peptide array binding signal intensity,SpBzz1-D2,0.5
same,SPOT peptide array binding signal intensity,SpCyk3,7
same,SPOT peptide array binding signal intensity,SpHof1,283
same,SPOT peptide array binding signal intensity,SpHof1-2,88
same,SPOT peptide array binding signal intensity,SpHof1-3,1360
same,SPOT peptide array binding signal intensity,SpHse1,2380
same,SPOT peptide array binding signal intensity,SpLsb1,≤ 0
same,SPOT peptide array binding signal intensity,SpLsb4,23
same,SPOT peptide array binding signal intensity,SpMyo1,7.25
same,SPOT peptide array binding signal intensity,SpNbp2,44
same,SPOT peptide array binding signal intensity,SpPex13,5
same,SPOT peptide array binding signal intensity,SpRvs167,19.3
same,SPOT peptide array binding signal intensity,SpSla1-D1-D2,0.5
same,SPOT peptide array binding signal intensity,SpSla1-D3,3
